Shiga toxin inh – A qHTS for Small Molecule Inhibitors of Shiga Toxin; Vero cells, Shiga toxin protein synthesis inhibition reporter; inhibition, % at 38.7 µM; actives 9.2% (n = 290,000); AID 2315, 2010; in the data active = inhibition mostly above about 28%, no sharp cut-off; inactive = mostly below about 43%; note: 0% is about no effect
HCMV inh – qHTS Assay for inhibitors of the human cytomegalovirus (HCMV). HFF cells, HCMV-luciferase reporter, 72 h; hits give low values. activity change, negative = inhibition, % at 57.5 µM. actives 4.5% (n = 410,000); in the data active = activity change below about -60%; inconclusive = no clear call, values can overlap the other calls; inactive = above about -39%; note: % is set by controls: 0 for no effect and ±100 for the full control effect
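Inhibition of viral replication was scored as loss of reporter luminescence in HFFs infected with HCMV-luciferase (MOI 1 PFU/cell) for 72 h; compounds tested at 2 doses, normalized to buffer and Salinomycin controls.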
Pf growth 48h – Primary qHTS for delayed death inhibitors of the malarial parasite plastid, 48 hour incubation. P. falciparum luciferase growth in erythrocytes, 48 h. Potency, µM (titrated, usually from 28.7 µM), inactives show top-dose activity change, negative = inhibition, usual class: inhibitors. actives 5.9% (n = 310,000); note: potency is the fitted concentration of half-maximal effect; % is set by controls: 0 for no effect and ±100 for the full control effect
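Cell-based growth assay: transgenic P. falciparum expressing firefly luciferase, cultured in red cells within RPMI 1640 containing 0.5% w/v Albumax, 24 mM bicarbonate and gentamycin. A drop in luciferase activity indicates inhibition.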
HCV inh – qHTS Assay for Inhibitors of Hepatitis C Virus (HCV); Huh7.5.1 HCVcc-Cre infection, luciferase reporter, 44 h; Potency, µM (series often up to 41.8 µM), inactives show top-dose activity change, negative = inhibition, hits mostly inhibitors; actives 3.4% (n = 340,000); note: potency is the fitted concentration of half-maximal effect; % is set by controls: 0 for no effect and ±100 for the full control effect
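1,000 cells/well; 4 h culture; + compound; + HCVcc-Cre (~0.5 moi); 44 h; luciferase substrate, RT 15 min; read 15 sec.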
Pf growth 96h – Primary qHTS for delayed death inhibitors of the malarial parasite plastid, 96 hour incubation; AID 504834, 2011; Potency, µM (doses to about 28.7 µM), inactives show at the highest dose activity change, negative = inhibition, usual class: inhibitors; actives 6.9% (n = 320,000); P. falciparum luciferase reporter growth, 96 h; note: potency is the fitted concentration of half-maximal effect; % is set by controls: 0 for no effect and ±100 for the full control effect
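Luminescence readout: decreased luciferase signal marks inhibited growth of reporter-expressing P. falciparum in infected red cells (2% hematocrit, 0.05% parasitemia final), exposed to compound two generations (96 h, 37 C, 5% CO2).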
Cycloheximide cs – Cycloheximide Counterscreen for Small Molecule Inhibitors of Shiga Toxin; cell reporter, cycloheximide protein synthesis inhibition counterscreen; max response, %; actives 12% (n = 300,000); AID 2314, 2010; in the data active = max response mostly above about 13%, no sharp cut-off; inactive = mostly below about 14%; note: read at 38.3 µM for the half of the compounds with a filed dose; 0% is about no effect
Active calls of the source: *; i = inactive; ? = inconclusive; . = no result shown; [ ] = dose if it differs, or a comment. Hits are enriched below; roughly 21% of the tested compounds scored in any of these assays. Unless noted, calls come from the whole dose curve; as a rule, active = well fitted inhibition curve with a large enough effect; inconclusive = small, poorly fitted or top-dose-only effect, or another doubt; inactive = no such curve, though single readings can be large or run the other way.

SMILES	Shiga toxin inh	HCMV inh	Pf growth 48h	HCV inh	Pf growth 96h	Cycloheximide cs
COc1ccccc1-n1cc(C(=O)c2cc(Cl)ccc2O)cc(C#N)c1=O	38	17	?	1%	?	-3
COc1ccc(-c2cc(C(=O)OCC(=O)c3cccc(OC)c3)c3cccc(Cl)c3n2)cc1	.	-17	.	.	.	.
COC(=O)c1cc(C)nc2c1c(=O)nc(SCc1ccccc1F)n2C1CC1	.	4	.	.	.	.
Cc1ccc(S(=O)(=O)N/N=C/c2ccc(O)c(O)c2)cc1[N+](=O)[O-]	128*	-25	0%	16%	19%	45*
CC(/C=N/NC(=O)Cn1nnc(N)n1)=C\c1ccc(C(C)C)cc1	77*	27	2%	-4%	31%	24*
CCCc1ccc(C(=O)NNc2cccc(C)c2)cc1	46*	22	30%	-26%	?	29*
Fc1ccc(COc2ccc(C(=S)N3CCCC3)cc2)cc1	59*	24	37%	-19%	?	53*
CC1=C(C(=O)OCCc2ccccc2)C(c2ccsc2)NC(=O)N1C (configuration not stated)	-2	-67*	-4%	-19%	-21%	5
Cc1ccc(CN2C3CCCC2CC(NC(=O)Nc2cccc(F)c2)C3)cc1 (configuration not stated)	-14	?	1.9µM*	-15%	21%	-1
CNc1cccc(-c2ccc(C(C)=O)s2)n1	.	43	.	.	.	.
Cc1ccc(NC(=O)CCn2nnc3ccccc32)cc1	79*	17	50%	-17%	14%	25*
CC(C)N1C(=S)N(Cc2ccco2)C(=O)C1CC(=O)Nc1ccccc1 (configuration not stated)	-9	2	1µM*	31%	?	-2
C[C@@H]1CC[C@H](O)/C=C/C(=O)O[C@H](C)CC[C@H](O)/C=C/C(=O)O1	-3	-19	?	?	10µM*	-2
COc1ccc(CN2C[C@H](COCc3ccccc3)Oc3cccc(N4CCCC4)c3S2(=O)=O)cc1	.	-18	.	.	.	.
O=C(NCc1ccccn1)C1CCN(S(=O)(=O)c2ccccc2)CC1	-15	24	11%	2%	12%	-2
CSc1nnc2sc3cc(C)ccc3n12	.	49	.	.	.	.
CC(C)COc1ccc(C(=S)N2CCCC2)cc1	.	?	.	-10%	.	.
COc1cccc(C(CC(=O)Nc2cccc3ccccc23)NC(=O)c2ccccc2)c1 (configuration not stated)	-5	?	?	.	?	4
COc1ccc(CCNC(=O)CCNC(=O)N2CC(=O)Nc3ccccc32)cc1	-5	-5	18%	10%	?	4
Cc1ccc(NC(=O)c2cc3ccccc3cc2O)cc1	79*	-1	?	?	?	40*
CC(=O)c1ccc(N=Nc2ccc(C)cc2)cc1	41*	-38	i	10%	172%	22*
Cc1cc(C)c(C)c(S(=O)(=O)N2CCN(c3ccc(O)cc3)CC2)c1C	3	-32	1%	9%	-6%	-2
CSc1ccccc1OCc1cc(C(=O)N2CCC(c3ccncc3)CC2)no1	11	?	-19%	.	3%	19*
NS(=O)(=O)c1ccc(CCNC(=O)CNCCc2ccc(C(F)(F)F)cc2)cc1	-2	-61*	.	?	-13%	-5
CC(C)(Oc1ccc(Br)cc1Cl)C(=O)Nc1ccon1	-14	-21	24%	-14%	-14%	0
SMILES	Shiga toxin inh	HCMV inh	Pf growth 48h	HCV inh	Pf growth 96h	Cycloheximide cs
Cc1ccc(Cl)cc1C1=CC(=O)C[C@H](c2ccc(F)cc2)C1	.	27	-23%	17%	?	.
Cc1ccc(NC(=O)CSCC(=O)N=c2sccn2C)cc1	.	-2	0%	0%	9%	.
COc1c(C)cc(S(=O)(=O)Nc2cccc(-c3ccc(N4CCOCC4)nn3)c2)c(C)c1C	.	71	.	.	.	.
Cc1nc(Nc2ccccc2)sc1C(=O)Nc1ccccc1	59*	17	?	?	?	39*
O=C(Nc1ccccc1Cl)N[C@H]1CC[C@@]23CCCN2C(=O)CCC[C@H]3C1Cc1ccccc1 (some centres not stated)	.	-12	.	.	.	.
CC(C)CNc1nc(Oc2ccc(OCC(N)=O)nn2)nc(N2CCOCC2)n1	.	41	.	.	.	.
COc1cccc2sc(/N=C/N(C)C)nc12	50*	38	66%	7%	42%	10*
O=C(CCCN1C(=O)/C(=C/c2cccs2)SC1=S)Nc1ccccc1O	16	-91*	?	?	22%	1
CCOC(=O)C1CCCN(C(=O)Cc2ccc(OC)c(OC)c2)CC1 (configuration not stated)	.	-13	.	.	.	.
COc1cccc(C(=O)C2CCCN(Cc3ccon3)C2)c1 (configuration not stated)	1	-31	8%	-14%	?	7
COc1ccc(C(=O)N/N=C(\C)CC(=O)NC2CCCCC2)c(OC)c1	17	-36	10%	22%	-8%	11
O=C(CN1CCCC1)Nc1ccc(OCc2ccccc2)cc1	27	46	7%	10µM*	6%	27*
COCCNC(=O)c1n[nH]c2ccccc12	57	-26	75%	4%	88%	31*
O=C(C[n+]1cc(-c2ccccc2)n2c1CCC2)Nc1nc(-c2ccccc2)cs1	1	27	?	?	?	12
CN1CCN(NC(=O)c2cc(-c3ccc(Br)s3)nc3ccccc23)CC1	-10	-5	?	10µM*	22%	-2
CCCc1nc2c(C)cc(C)cc2c(N)c1CC	-13	28	9.3µM*	?	10µM*	2
COc1ccc(C(=O)C2CCCN(Cc3cnc(C)s3)C2)cc1OC (configuration not stated)	-13	?	4%	-3%	15µM*	-1
CN(C)c1ccc(-c2cc3ccccc3c(=O)o2)cc1	.	70	.	-2%	.	.
CCNC(=O)NC(=O)CSc1ccc(S(=O)(=O)N2CCCCC2)cn1	.	-3	?	-29%	5.2µM*	.
Cc1cc(OC(F)F)ccc1NC(=O)Nc1ccc([N+](=O)[O-])cc1	-5	-79*	?	?	?	-1
